Measurements taken from PubChem BioAssay.

The compounds below were run against Fibroblast growth factor 2 (Homo sapiens) (UniProt P09038) (assay: FGF2 binders on small-molecule microarrays, primary screen, biochemical, small-molecule microarray, 635/667 nm fluorescence (AID 1133)). Details: small-molecule microarray binding, FGF2, fluorescence 635/667; higher = more signal.
Sequence of Fibroblast growth factor 2 (Homo sapiens) (P09038 whole entry, looked up): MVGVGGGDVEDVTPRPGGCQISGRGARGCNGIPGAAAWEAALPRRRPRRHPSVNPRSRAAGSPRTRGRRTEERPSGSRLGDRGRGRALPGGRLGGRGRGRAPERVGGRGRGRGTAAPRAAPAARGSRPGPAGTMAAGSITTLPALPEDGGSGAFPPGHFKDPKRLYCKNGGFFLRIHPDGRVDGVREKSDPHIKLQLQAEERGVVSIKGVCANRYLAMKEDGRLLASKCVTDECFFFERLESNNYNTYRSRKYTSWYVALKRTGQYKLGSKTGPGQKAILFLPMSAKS

Point of comparison: `C[N+](C)(C)CCCCNC(=O)[C@H]1C[C@H]2C(=O)N[C@@H](Cc3ccccc3)C(=O)N2[C@H]1c1cccc(OCCO)c1`, composite z-score 1.87. Against it:
- COCCOC(=O)N1C(=O)[C@@]2(c3cc(C#CCC(C(=O)OC)C(=O)OC)ccc31)[C@H](C(N)=O)[C@H]1C(=O)O[C@H](c3ccccc3)[C@H](c3ccccc3)N1[C@@H]2c1ccc(O)cc1 — lower, 0.468
- COc1cc(OC)c(C(O)C2C=CC3C(=O)N(c4ccccc4)C(=O)C3N2Nc2ccc(C(C)C)cc2)cc1Br (stereo unspecified) — lower, 0.0421
- C#CCN1[C@@H](Cc2ccccc2)C(=O)O[C@H](Cc2ccccc2)[C@@H]1/C=C/C1CC1 — lower, 0.43
- CN(C)CCCNC(=O)[C@@H]1c2ccccc2C(=O)N(Cc2ccccc2C(F)(F)F)[C@H]1c1ccc(CO)cc1 — lower, -0.361
- COc1ccc([Si](C)(C)[C@H]2[C@H](CCO)O[C@@]3(C(=O)N(Cc4ccc(NC(=O)[C@H](C)O)cc4)c4ccccc43)[C@@H]2C)cc1 — lower, 0.634
- CCOC(=O)C[C@H]1[C@H](OC(=O)c2ccccc2-c2ccccc2)[C@@H](NC(=O)c2ccc3ccccc3c2)c2cc(OCCCO)ccc2N1C(=O)Cc1ccc(OC)cc1 — lower, -0.0445
- COCCCN1C(=O)[C@@]2(c3ccc([N+](=O)[O-])cc3)CC(=O)N(CC34CC5CC(CC(C5)C3)C4)[C@@H]2c2ccc(CO)cc21 — lower, 0.232
- C=C1C(=O)C=C2CN(C(=O)c3ccccc3)[C@@](Cc3ccc(OC)cc3)(C(=O)OC)[C@@H]12 — lower, -0.0686
- C=CCNC(=O)[C@H]1[C@@H]2C(=O)O[C@@H](c3ccccc3)[C@@H](c3ccccc3)N2[C@@H](c2ccc(OCCO)cc2)[C@]12C(=O)Nc1ccccc12 — lower, -0.342
- COCCOC(=O)N1C(=O)[C@@]2(c3ccccc31)[C@H](c1ccc(O)cc1)N1[C@H](c3ccccc3)[C@H](c3ccccc3)OC(=O)[C@H]1[C@@H]2C(=O)N1CCCCCCC1 — lower, 1.74
- CC(C)[Si](C#CCCc1ccccc1)(O[C@H](c1ccccc1)c1cn(Cc2ccccc2)nn1)C(C)C — lower, 0.368
- COc1ccc([Si](C)(C)[C@@H]2[C@@H](CC(=O)N3Cc4ccccc4C[C@H]3CO)O[C@]3(C(=O)N(Cc4cccc(N5CCOC5=O)c4)c4ccccc43)[C@H]2C)cc1 — lower, 1.4
- CN1C(=O)[C@@H]2[C@@H](CC(COc3ccccc3)=C3[C@@H](CCc4ccccc4)OB(O)C[C@@H]32)C1=O — lower, -0.0572
- COc1cc(C(O)C2C=CC3C(=O)N(c4ccccc4)C(=O)C3N2Nc2ccccc2F)cc(OC)c1OC (stereo unspecified) — lower, -0.171
- CCCCN1CC=CC23O[C@@H]4/C=C\CCCOC(=O)C4[C@H]2C(=O)N(C(CO)C(C)C)[C@@H]3C1=O (stereo partly specified) — lower, 0.0877
- O=C1N(CCS(=O)(=O)c2ccccc2)c2ccccc2C[C@]12N=C(c1ccc(OCCCO)cc1)O[C@@H]2c1ccccc1 — lower, 1.71
- O=C1NC(=O)C2C1C=CC(C(O)c1ccc([N+](=O)[O-])cc1)N2Nc1ccccn1 (stereo unspecified) — lower, -0.163
- O=C1[C@H]2C=C(I)[C@H](C[C@@H]2OCCCCCCO)[C@@]12CO2 — lower, 0.888
- CN(C)C(=O)[C@]1(Cc2ccccc2)N=C(c2ccc(OCCCO)cc2)O[C@@H]1c1ccccc1CN=[N+]=[N-] — lower, 0.287
- Cc1ccc(C(C)CC(O)C2C=CC3C(=O)N(C)C(=O)C3N2Nc2ccccc2)o1 (stereo unspecified) — lower, 0.482
- CCCCCCc1nc(-c2ccc(-c3ccc(Cl)c(Cl)c3)o2)cc2c1[Si](C(C)C)(C(C)C)OC2 — lower, -0.985
- CC1CC/C=C\[C@H]2OC34C=CCN(c5ccc(Cl)cc5)C(=O)[C@H]3N(CCCCCCO)C(=O)[C@]4(C)C2C(=O)O1 (stereo partly specified) — lower, -0.662
- C=C(CCCC)/C(=C/C[C@H](OC(=O)c1ccncc1)c1cccc(OCCO)c1)c1cnc2ccccc2c1 — lower, 0.688
- C[C@@H]1ON(c2ccccc2)[C@H](c2ccccc2)[C@H]1C(=O)O — lower, 0.931
- CCOC(=O)C1=CC[C@@H](c2ccc(OC)cc2)N(S(=O)(=O)c2ccc(C)cc2)[C@H]1CC — lower, 0.873
- COC(=O)[C@@]1(Cc2ccc(OC)cc2)[C@H]2c3cc(C(=O)N(C)C)[nH]c3C[C@H]2CN1C(=O)c1ccccc1 — lower, -0.738
- CCCCC(O)C1C=CC2C(=O)N(c3ccccc3)C(=O)C2N1Nc1ccccc1 (stereo unspecified) — lower, -1.26
- CC(C)OC(=O)CC(=O)CC(O)c1cccc([N+](=O)[O-])c1 (stereo unspecified) — lower, -0.277
- O=C1NC(=O)C2C1C=CC(C(O)c1ccc(B(O)O)cc1)N2Nc1ccc(Cl)cc1Cl (stereo unspecified) — lower, -0.514
- O=C1c2ccccc2[C@@]2(Cc3ccccc3N(Cc3ccccc3)C2=O)[C@H](c2ccc(CO)cc2)N1Cc1ccccc1Cl — lower, -0.395
- CO[C@H]1O[C@H](CO)[C@@H](OC(=O)Nc2ccccc2)[C@H](OC(=O)Nc2ccccc2)[C@H]1OC(=O)Nc1ccccc1 — lower, 1.02
- COCCCNC(=O)[C@@]1(CCS(=O)(=O)c2ccccc2)COC(c2ccc(OCCCO)cc2)=N1 — lower, 0.194
- COc1ccc(C(O)C2C=CC3C(=O)NC(=O)C3N2Nc2ccc(Cl)cc2Cl)c2ccccc12 (stereo unspecified) — lower, -0.19
- O=C1C[C@@](C(=O)O)(c2ccc([N+](=O)[O-])cc2)[C@@H](c2ccc(CO)cc2)N1C1CCCCC1 — lower, 0.26
- CC(C)(C)N1CC=CC23O[C@@H]4/C=C\CCCOC(=O)C4[C@H]2C(=O)N(CCCCCO)[C@@H]3C1=O (stereo partly specified) — lower, -0.594
